Test results from PubChem BioAssay.

Assay: small-molecule microarray binders of probe aEGFR, primary screen, biochemical, biotinylated probe, 635/667 nm fluorescence (AID 1097);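 note: probe is a biotinylated anti-EGFR antibody binding compounds printed on slides; score combines fluorescence near 667 nm and signal to noise of each spot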
Settings: higher = more signal

Compound	composite z-score
COC(=O)CC=C[C@@H](C)[C@@H](C=NOC[C@H]1O[C@H](c2ccccc2)C=C[C@@H]1Oc1ccc(OC)cc1)NS(=O)(=O)c1ccc(C)cc1	-0.195
C=CC1=C[C@H](O)[C@@H]2O[C@@H]2C12OCCCO2	0.009
COC(=O)CC=C[C@@H](C)[C@H](OCc1cccc(-c2ccccc2)c1)C1CCCCC1	-0.27
CC(C)CON=C1C[C@@H](O)[C@@H](O)[C@@H]2[C@@H]3C(=O)N(Cc4ccc5c(c4)OCO5)C(=O)[C@@H]3CC[C@H]12	-0.0697
COc1ccc(O[C@H]2C=C[C@@H](c3ccccc3)O[C@@H]2CON=C(C)C)cc1	0.0102
COC(=O)CC=C[C@@H](C)[C@@H](C=NOC(C)CN1CCCc2nc(C)c(C)cc21)OC (stereo partly specified)	0.0009
CC(C)(C)N1C(=O)[C@H]2[C@H]3[C@H](O)[C@H](O)CC(=NO[C@@H]4O[C@H](CO)[C@@H](O)[C@H](O)[C@H]4O)[C@H]3CC[C@H]2C1=O	0.0334
C#CCCCON=C1C[C@@H](O)[C@@H](O)[C@@H]2[C@@H]3C(=O)N(C(C)(C)C)C(=O)[C@@H]3CC[C@H]12	0.113
CCOC(=O)NN=C1C[C@@H](O)[C@@H](O)[C@@H]2[C@@H]3C(=O)N([C@@H](C)c4ccccc4)C(=O)[C@@H]3CC[C@H]12	0.0122
COC(=O)[C@@H]1CC[C@H](C)[C@@H](c2ccc(C)cc2)N1C(=O)c1ccc(C=NO[C@H](C)c2cn([C@H](CO)Cc3ccccc3)nn2)cc1	0.119
CCOC(=O)CCN1C(=O)[C@H]2[C@H]3[C@H](O)[C@H](O)CC(=NNC(=O)OCc4ccccc4)[C@@H]3CC[C@H]2C1=O	-0.0688
